Source: PubChem (National Center for Advancing Translational Sciences (NCATS))
A selection: hits, their analogues and other compounds. The true share with any hit is near 1.8%.
Vif-A3F inh – qHTS for Inhibitors of Vif-A3F Interactions: qHTS; HeLa A3F-eYFP + Vif (tagged APOBEC3F with the HIV-1 protein that degrades it), YFP fluorescence increase; AID 602313, 2012; Potency, µM (titrated, usually from 46.1 µM), for inactives: top-dose activity, negative = active; 0.2% of 390,000 active; further: % of control where 0% means no effect; nearly all actives have a fitted effect of over 65% in size
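HeLa cells stably expressing A3F-eYFP plus Vif, plated and incubated overnight at 37 deg C, then exposed to compounds overnight at 37 deg C. Blocked degradation read as raised yellow fluorescence (Ex 488/Em 500-530).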
Vif-A3G inh – qHTS for Inhibitors of Vif-A3G Interactions: qHTS. AID 602310, 2012. DNA dC->dU-editing enzyme APOBEC-3G (Homo sapiens), Q9HC16. Potency, µM (titrated, usually from 46.1 µM), inactives show top-dose activity, negative = active, most hits filed as inhibitors. 0.076% of 410,000 active. HeLa A3G-eYFP + Vif (tagged APOBEC3G with the HIV-1 protein that degrades it), YFP fluorescence, overnight; further: on the % scale 0 is the no-effect control and ±100 the full control effect; nearly all actives have a fitted effect of over 60% in size
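HeLa cells stably expressing Vif and C-terminally eYFP-tagged A3G, seeded overnight at 37 deg C, then exposed to compound by pintool overnight at 37 deg C. Rise in yellow fluorescence (Ex 488/Em 500-530, Acumen) marks blocked Vif-driven A3G degradation.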
rTrxR1 inhibitor – qHTS Assay for Inhibitors of Mammalian Selenoprotein Thioredoxin Reductase 1 (TrxR1): qHTS; recombinant rTrxR1, NADPH fluorescence consumption, selenite substrate; Potency, µM (highest dose often 114 µM), without a hit: top-dose activity change, negative = inhibition, hits mostly inhibitors; 1% of 390,000 active; further: on the % scale 0 is the no-effect control and ±100 the full control effect; nearly all actives have a fitted effect of over 65% in size
Target sequence (O89049 whole entry, looked up): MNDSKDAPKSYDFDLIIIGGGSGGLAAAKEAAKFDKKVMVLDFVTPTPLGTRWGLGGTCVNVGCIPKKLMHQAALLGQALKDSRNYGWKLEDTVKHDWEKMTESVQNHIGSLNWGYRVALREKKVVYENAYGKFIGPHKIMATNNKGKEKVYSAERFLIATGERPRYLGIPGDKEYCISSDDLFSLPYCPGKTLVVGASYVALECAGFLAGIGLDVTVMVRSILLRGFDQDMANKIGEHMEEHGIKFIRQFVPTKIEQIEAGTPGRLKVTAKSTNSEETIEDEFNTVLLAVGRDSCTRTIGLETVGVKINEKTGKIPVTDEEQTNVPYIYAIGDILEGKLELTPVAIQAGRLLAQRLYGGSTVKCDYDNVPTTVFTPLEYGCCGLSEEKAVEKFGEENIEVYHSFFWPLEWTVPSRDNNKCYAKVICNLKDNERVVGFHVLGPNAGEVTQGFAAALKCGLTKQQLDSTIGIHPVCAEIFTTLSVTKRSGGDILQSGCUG
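Rat TrxR1 (90 nM in the dispensed reagent) was pre-reduced with 400 uM NADPH for 5 min at room temperature, then incubated with compound for 15 min. After 400 uM selenite was added, NADPH fluorescence (Ex 340/Em 450 nm) was followed for 8 min.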
TrxR1 substrate – qHTS Assay for Substrates of Mammalian Selenoprotein Thioredoxin Reductase 1 (TrxR1): qHTS. Thioredoxin reductase 1, cytoplasmic (Rattus norvegicus), O89049. purified TrxR1 substrate turnover, NADPH consumption readout. Potency, µM (titrated, usually from 114 µM), inactives show at the highest dose activity change, negative = substrate turnover. 0.01% of 390,000 active; further: on the % scale 0 is the no-effect control and ±100 the full control effect; nearly all actives have a fitted effect of over 50% in size
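Rat TrxR1, dispensed at 90 nM, was prereduced with 400 uM NADPH (final) for 5 min at ~22 deg C, then incubated with compound 15 min before 400 uM selenite. A first-read NADPH fluorescence drop versus no-compound background flagged substrates.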
VDR inhibitor – Inhibitors of the vitamin D receptor (VDR): qHTS | AID 504847, 2011 | 0.93% of 400,000 active | Potency, µM, for inactives: max response, negative = inhibition, hits mostly inhibitors | VDR-SRC2-3 peptide fluorescence polarization, 2 h | Vitamin D3 receptor (Homo sapiens), P11473; further: on the % scale 0 is the no-effect control and ±100 the full control effect
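Two reagent solutions held at 4 deg C in the dark were dispensed, compounds pinned at 23 nl, and the mixture incubated 2 h at room temperature. Read-out: fluorescence polarization of VDR–SRC2-3 peptide binding.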
* hit, by the source's call; i = inactive; ? = inconclusive; . = not tested or not shown; [ ] = dose if it differs, or a comment. The call rests on the fitted dose curve; in most records, active means well fitted curve in the direction sought with a large enough effect; inconclusive means small, poorly fitted or top-dose-only effect, or another doubt; inactive means no such curve, though single readings can be large; an effect the other way counts as inactive or inconclusive. Potency means the concentration at half of the fitted maximal effect.

SMILES	Vif-A3F inh	Vif-A3G inh	rTrxR1 inhibitor	TrxR1 substrate	VDR inhibitor
CCOC(=O)c1ccc(NC(=O)CC2Sc3ncnn3C2=O)cc1 (centres undefined)	0%	-3%	1.8µM*	11%	1%
CCOc1cc(/C=N\Nc2ccc([N+](=O)[O-])cc2)ccc1OCC(=O)Nc1ccc(C)c(C)c1	.	?	10%[2.29 µM]	-3%	8%
Cc1ccc(Sc2c(C)nn(-c3ccccc3)c2OC(=O)CC(C)C)cc1	.	.	40%	0%	79µM*
COC(=O)Cc1sc(-c2ccccn2)nc1-c1ccccc1	0%	0%	13%	1%	25µM*
O=C(O)Cc1sc(Nc2ccccc2)nc1-c1ccccc1	2%	-6%	5%	-3%	-5%
CN(C)CCCNc1cc(N2CCN(C3CCCCC3)CC2)c2noc3c2c1C(=O)c1ccccc1-3	4.5µM*	?	-3%	-2%	-23%
CCOc1ccccc1N(CC(=O)NCCSCc1ccco1)S(=O)(=O)c1ccccc1	7%	0%	22µM*	-8%	-20%
O=C(/C=C/Sc1ccccc1)c1ccc(Cl)cc1	-3%	?	40µM*	-5%	56µM*
C=Cc1c(C)c2cc3nc(cc4[nH]c(cc5nc(cc1[nH]2)C(C)=C5CCC(=O)O)c(CCC(=O)OC)c4C)[C@@]1(C)C3=CC=C(C(=O)OC)[C@H]1C(=O)OC (tested in a mixture with another compound)	.	.	.	.	1.1µM*
COc1cccc(/C=C2\N=C(C3CCCCC3)OC2=O)c1OC	2%	-2%	-43%	6%[57.1 µM]	32µM*
O=c1c(Br)c(Br)cnn1-c1ccccc1	-9%	-22%	?	11%	-1%
CCc1ccc2nc(N(CCN(C)C)C(=O)c3ccc4ncsc4c3)sc2c1	9%	-2%	40%	5%[57.1 µM]	71µM*
COC(=O)C1=C(C)N(c2ccc(Cl)c(Cl)c2)C(=O)C1	2%	-15%	50µM*	-1%	-20%
Clc1ccc(CNc2cc(-c3ccccc3)nc3nncn23)cc1	?	4%	-8%	-9%	13%
Cc1ccc(NC(=O)c2sc3nc[nH]c(=O)c3c2C)cc1C	6%	-2%	36%[57.1 µM]	6%[57.1 µM]	18%
Cc1ccc2ncnc(NCc3ccco3)c2c1	.	-7%	79µM*	-4%	-5%
CC(=O)N1c2ccc(S(=O)(=O)N3CCC(C(=O)NCc4ccc(Cl)cc4)CC3)cc2CC1C (centres undefined)	0%	-2%	3%	-9%	25µM*
O=c1c(O)c(-c2cccs2)oc2ccccc12	2.8µM*	?	-2%	5%	4%
Cc1ccc(S(=O)(=O)N2CCN(c3nc(-n4ccnc4)nc4ccccc34)CC2)cc1	.	.	23%	22%	.
COc1ccc2ccccc2c1C1CC(=O)N2CN(C3CCCCC3)CSC2=C1C#N (centres undefined)	-5%	4%	?	3%[57.1 µM]	89µM*
CCc1nnc(NC(=O)C2CCCN(C(=O)c3ccoc3)C2)s1 (centres undefined)	.	0%	14%	6%	-20%
Cc1ccc(S(=O)(=O)N(C)C)cc1NC(=O)COC(=O)c1sc2cc(Cl)ccc2c1Cl	11%	1%	35µM*	0%	10%
Cc1ccc2c(c1)c1c(c(=O)n(-c3ccccc3C)c(=O)n1Cc1cccc(F)c1)n2C	5%	-10%	59%	98%	5%
O=C(O)c1ccccc1-c1c2ccc(=O)cc-2oc2cc(O)ccc12	.	.	.	.	2%
O=C(NC1CCCCC1)C(c1cccnc1)N(C(=O)CCl)c1ccc(F)cc1 (centres undefined)	4%	-28%	14µM*	13%	-8%
SMILES	Vif-A3F inh	Vif-A3G inh	rTrxR1 inhibitor	TrxR1 substrate	VDR inhibitor
O=C(CN(Cc1ccccc1)C(=O)CCl)c1cccc(Br)c1	0%	?	14µM*	-5%	?
Cc1ccc(S(=O)(=O)ON2C(=O)c3cccc4cccc(c34)C2=O)cc1	-4%	1%	141%	73%	1%
Nc1ncnc2c1nc(Cl)n2[C@@H]1O[C@H](CO)[C@@H](O)[C@@H]1O	.	-6%	30%	24%	?
O=[N+]([O-])c1ccccc1S(=O)(=O)Nc1cccc(-c2ccc(N3CCOCC3)nn2)c1	1%	-5%	-7%	0%	-11%
CCN1C(=O)CC(Sc2ccccc2C(=O)O)C1=O (centres undefined)	-5%	-3%	-4%	7%	-5%
Cc1cc(C)cc(NC(=O)c2ccc(Cn3nc(C)c(Cl)c3C)o2)c1	-3%	2%	6%[57.1 µM]	-2%[57.1 µM]	11%
Cc1ccc(C)c(C(=O)Cn2ncc(Cl)c(Cl)c2=O)c1	2%	?	?	1%	-7%
CCC1CCCCN1Cc1nc2c(c(=O)n(C)c(=O)n2C)n1Cc1c(F)cccc1Cl (centres undefined)	.	1%	18%	2%	6%
Cc1ccc2cc(CN(Cc3ccco3)Cc3nnnn3Cc3ccco3)c(=O)[nH]c2c1	.	4%	?	-6%	-18%
COc1cccc(N2CCN(Cc3nc4scc(-c5ccccc5)c4c(=O)[nH]3)CC2)c1	-20%	8.9µM*	22%[57.1 µM]	-10%	-8%
COc1cccc(CCC(=O)N(C)C2CCCN(Cc3ccccc3F)C2)c1 (centres undefined)	-3%	1%	-5%	-9%	-10%
CCCCn1c(N)c(N(CCC(C)C)C(=O)COC(=O)c2ccc([N+](=O)[O-])s2)c(=O)[nH]c1=O	?	-23%	-3%[11.4 µM]	3%[11.4 µM]	-2%
Nc1ccccc1/C=C/c1ccnc2ccccc12	.	13µM*	1%	-3%	.
O=C1CCCC2=C1C(c1ccc(Br)cc1)c1c([nH]c(=S)[nH]c1=O)N2 (centres undefined)	2%	-5%	?	-7%	?
Cc1c(C(=O)NCc2ccco2)oc2ccc(Br)cc12	4%	-11%	?	-4%	-8%
COc1ccc(CN(C)C(=O)CCl)cc1	0%	0%	?	5%[57.1 µM]	-7%
CCCCCCCCCCCCCCCCCCN(CCCCCCCCCCCCCCCCCC)c1ccc(/C=C/c2ccc(C=O)cc2)cc1	.	1%	15%	6%	.
C#CC(=O)N(c1cc(OC)ccc1OC)C(C(=O)NC1CCCC1)c1cccs1 (centres undefined)	-4%	?	1µM*	-2%	?
CNC1=C(N(C(C)=O)c2ccc(Br)cc2)C(=O)c2ccccc2C1=O	1%	-1%	0%[11.4 µM]	-6%[11.4 µM]	-4%
Cc1ccc(S(=O)(=O)NC(C(=O)Oc2ccc3ccc(=O)oc3c2)c2ccccc2)cc1 (centres undefined)	7%	-1%	50µM*	259%	?
COC(=O)C1=C(O)/C(=C\c2ccc(CNS(=O)(=O)c3ccccc3)o2)N=C1C	-12%	0%	?	-8%	2%
Nn1c(SCC(=O)Nc2cccnc2Cl)nnc1-c1ccccc1	-25%	-9%	?	-11%	79µM*
